This is an account of results in PubChem BioAssay (NCI).

Holding throughout (test): NCI-60 one-dose screen, 48 h (100 = growth as untreated, 0 = no growth, -100 = all killed)
Settings in all cases: 10 µM unless noted

Experiment [1] deals with K-562 leukemia.
Experiment [2] concerns MALME-3M melanoma.
Experiment [3] concerns MDA-MB-231 breast.
For experiment [4], the system named is RXF 393 renal.
The test system of experiment [5] is SF-268 CNS.
Experiment [6] deals with SF-539 CNS.
For experiment [7], the system named is UACC-257 melanoma.
Experiment [8] deals with M14 melanoma.
Experiment [9] relates to HCT-15 colon.
Experiment [10] concerns HT29 colon.
Experiment [11] has as its system SNB-75 CNS.
In experiment [12] the test system is SNB-19 CNS.
Experiment [13] deals with U251 CNS.
The subject of experiment [14] is PC-3 prostate.
Experiment [15] deals with SK-MEL-5 melanoma.
The subject of experiment [16] is UACC-62 melanoma.
Experiment [17] concerns LOX IMVI melanoma.
Experiment [18] has as its system SK-MEL-28 melanoma.
Experiment [19] relates to SK-MEL-2 melanoma.

This is part of a sample that, as a whole, favours compounds with a hit. Of some 83,000 tested, about 20% had one in any assay.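 Negative percent growth values reflect cell death: -40 means 40% of the cells present at the start died, and -100 means all died.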 Unmarked numbers belong to inactive results. Calls of active or inactive are those of the source. Rule for the calls: active = growth percent below 10; inactive = the rest.

Turning to `O=c1ccn(C2CCCO2)c(=O)[nH]1` (configuration not stated), the growth in experiment [1] was 105%; in experiment [2] it was 116%; in [3], 107%; in experiment [4], 111%; in [5], 104%; in experiment [6], 91.6%. Further, the growth in experiment [7] was 90.9%; in experiment [8], 107%; in [9], 105%; in experiment [10], 98.3%; in experiment [11], 91.9%; in experiment [12], 109%. The growth in experiment [13] is 97.2%; in experiment [14], 105%; in experiment [15], 111%; in experiment [16], 109%; in experiment [17], 107%; in experiment [18], 108%. Besides, the growth in experiment [19] was 124%.

Consider `Cc1nc(N)[nH]c(=O)c1C`, for which the growth in experiment [1] was 86.9%; in experiment [2], 156%; in [3], 102%; in [4] it was 104%; in experiment [5], 114%; in experiment [6] it was 107%. The growth in [7] is 87%; in experiment [8], 105%; in experiment [9], 122%; in [10], 107%; in [11], 99.4%; in experiment [12], 95.4%. The growth was 95.4% in [13]; 117% in [14]; 108% in experiment [15]; 91.1% in experiment [16]; 102% in experiment [17]; 120% in experiment [18]. In addition, the growth in experiment [19] was -10.2% (active).

Turning to `CCOC(=O)C1=C(C)N2C(=NC3=C(CCC/C3=C\c3ccc(Cl)cc3)C2c2ccc(Cl)cc2)S1` (configuration not stated), the growth in [1] is -11.8% (active); in experiment [2] it was 77%; in [3], 71.6%; in experiment [4] it was -71.7% (active); in [5], 34.7%; in [6], 41.3%. The growth was 25.7% in [7]; -40.8% (active) in experiment [8]; -28.7% (active) in [9]; -54.3% (active) in experiment [10]; 64.2% in experiment [11]; 55.4% in experiment [12]. Besides, the growth in experiment [13] is -100% (active); in experiment [14], 24.3%; in [15] it was 40.8%; in experiment [16], 54.7%; in [17] it was -100% (active); in [18], 48.8%. Moreover, the growth in [19] was 76.6%.

Regarding `S=c1[nH]nc2sc3ccccc3n12`, the growth in experiment [1] is 107%; in [2], 122%; in experiment [3], 96.7%; in experiment [4], 116%; in experiment [5], 110%; in experiment [6], 106%. Further, the growth in [7] was 111%; in experiment [8], 104%; in experiment [9], 100%; in experiment [10], 101%; in [11] it was 81.6%; in experiment [12], 106%. The growth was 105% in experiment [13]; 112% in [14]; 106% in experiment [15]; 97.4% in [16]; 99.2% in experiment [17]; 114% in experiment [18]. In [19], the growth is 103%.

Regarding `O=Cc1c[nH]c2ccc(NC(=O)OCc3ccccc3)cc12`, the growth in experiment [1] was 72.2%; in experiment [2], 186%; in experiment [3] it was 88.4%; in experiment [4], 96.6%; in experiment [5], 102%; in experiment [6], 110%. The growth was 85.6% in [7]; 105% in experiment [8]; 67.1% in experiment [9]; 89% in [10]; 87.1% in experiment [11]; 89% in experiment [12]. In addition, the growth in experiment [13] is 78.8%; in experiment [14] it was 48.6%; in experiment [15], 99.1%; in experiment [16], 90.4%; in experiment [17], 105%; in experiment [18], 145%. For the same compound, the growth in experiment [19] was -19.1% (active).

As to `C=C1c2c(C)nn(-c3ccc(C#CCOC4OC(CO)C(O)C(O)C4O)cc3)c2N(C)C23C[C@H]1C1(C)c4c(C)nn(-c5ccc(C#CCOC6OC(CO)C(O)C(O)C6O)cc5)c4N(C)C(C)(C[C@H]12)C3` (some centres not stated), the growth is 9.32% (active) in [1]; 5.2% (active) in experiment [2]; 5.4% (active) in experiment [3]; 37.5% in [4]; 7.57% (active) in experiment [5]; -15.3% (active) in [6]. For the same compound, the growth in experiment [7] was 34.2%; in experiment [8], 0.248% (active); in experiment [9], 21.7%; in experiment [10] it was 8.04% (active); in [11] it was 6.04% (active); in experiment [12], 2.15% (active). The growth is -35% (active) in experiment [13]; -26.1% (active) in experiment [14]; -74.7% (active) in [15]; -36.7% (active) in [16]; -42.4% (active) in [17]; 5.91% (active) in experiment [18]. For the same compound, the growth in [19] was -43.5% (active).

For the compound `COC(=O)c1ccc2c(c1)nc(-c1ccc(O)c(OC)c1)n2-c1cc(C(C)(C)C)[nH]n1`, the growth in [1] was 90.6%; in [2], 114%; in experiment [3], 97.7%; in experiment [4], 131%; in [5], 104%; in experiment [6] it was 105%. The growth is 101% in [7]; 95.7% in experiment [8]; 115% in experiment [9]; 96.3% in experiment [10]; 111% in experiment [11]; 101% in experiment [12]. Moreover, the growth was 93.3% in experiment [13]; 65.8% in experiment [14]; 83.6% in [15]; 88.3% in experiment [16]; 96.8% in experiment [17]; 118% in experiment [18]. Moreover, in experiment [19], the growth is 92.3%.

`Cc1cc(NC(=O)c2ccc(N)cc2)ccc1N=Nc1ccc2c(O)c(N=Nc3ccc(Cl)c(S(=O)(=O)O)c3)c(S(=O)(=O)O)cc2c1`: the growth in experiment [1] is 62.4%; in experiment [2], 105%; in experiment [3], 109%; in [4], 68.6%; in [5], 89.9%; in [6], 87.3%. The growth in [7] is 87.5%; in experiment [8], 92.5%; in experiment [9], 83.6%; in experiment [10] it was 91%; in experiment [11], 104%; in experiment [12] it was 105%. The growth in experiment [13] is 68.7%; in experiment [14], 92%; in experiment [15], 65.1%; in [16], 88.5%; in experiment [17], 72.7%; in experiment [18], 96.4%. Further, the growth in experiment [19] was 98.3%.
